High-throughput results deposited in PubChem BioAssay by National Center for Advancing Translational Sciences (NCATS).
The list is not random: actives were taken first. Their share in the collection is about 7.3%.
RORgamma inh – ROR gamma (mouse) transcription inhibition; P51450; Drosophila S2 Gal4-RORgamma UAS-luciferase reporter, 20 h; Potency, µM (highest dose often 53.6 µM), for inactives: at the highest dose activity change, negative = inhibition, most hits filed as inhibitors; 310,000 compounds, 5.4% hits; further: nearly all actives have a fitted effect of over 60% in size
Target sequence (P51450 whole entry, looked up, the tested form may be a part): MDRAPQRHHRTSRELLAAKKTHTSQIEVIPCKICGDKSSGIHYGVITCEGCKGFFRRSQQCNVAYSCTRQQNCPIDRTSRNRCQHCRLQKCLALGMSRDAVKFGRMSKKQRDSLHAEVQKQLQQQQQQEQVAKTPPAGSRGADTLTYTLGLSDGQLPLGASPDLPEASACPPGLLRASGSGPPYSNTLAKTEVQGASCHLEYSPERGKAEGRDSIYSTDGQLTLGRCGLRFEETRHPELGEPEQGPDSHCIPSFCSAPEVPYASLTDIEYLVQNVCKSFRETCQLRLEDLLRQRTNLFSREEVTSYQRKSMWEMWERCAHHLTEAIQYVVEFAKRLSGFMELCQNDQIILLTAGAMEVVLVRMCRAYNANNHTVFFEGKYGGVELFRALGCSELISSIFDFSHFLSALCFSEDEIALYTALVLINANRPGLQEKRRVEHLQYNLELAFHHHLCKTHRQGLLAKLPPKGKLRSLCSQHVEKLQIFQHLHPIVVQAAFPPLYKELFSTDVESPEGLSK
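Luminescence from a UAS-regulated Photinus luciferase reporter in stably transfected Drosophila Schneider cells is measured; decreased signal marks ROR gamma inhibition. Fusion expression is induced by 700 uM copper sulfate for 20 hr.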
VP16 counter – counter-screen for ROR gamma inhibitors: Gal4-VP16 reporter | Drosophila S2 Gal4-VP16 UAS-luciferase, luminescence, 20 h | Potency, µM (series often up to 53.6 µM), for the others: top-dose activity, negative = inhibition, actives largely listed as inhibitors | 310,000 compounds, 3.5% hits;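 further: Gal4-VP16 expression switched on by copper sulfate through the metallothionein promoter; nearly all actives have a fitted effect of over 50% in size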
Tau fluor counter – counter-screen for tau fibril formation inhibitors; tau K18 P301L Alexa594 fluorescence, heparin fibrillization; Potency, µM (doses to about 57.7 µM), inactives show at the top dose activity change, negative = decrease; 280,000 compounds, 0.93% hits; AID 1463; further: nearly all actives have a fitted effect of over 55% in size
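Human K18 P301L tau (15 uM unlabeled plus 0.24 uM Alexa 594-labeled, final) in 100 mM sodium acetate pH 7 was mixed with compound and 20 uM heparin and incubated 6 hr at 37 C.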
Tau ThT inhib – tau fibrillization inhibition (ThT binding). recombinant tau K18 P301L, heparin-induced fibrillization, ThT fluorescence. Potency, µM (titrated, usually from 57.4 µM), for the others: at the highest dose activity, negative = inhibition, most hits filed as inhibitors. 270,000 compounds, 2.1% hits; further: nearly all actives have a fitted effect of over 55% in size
Target sequence (P10636 561-689 P618L limits assumed): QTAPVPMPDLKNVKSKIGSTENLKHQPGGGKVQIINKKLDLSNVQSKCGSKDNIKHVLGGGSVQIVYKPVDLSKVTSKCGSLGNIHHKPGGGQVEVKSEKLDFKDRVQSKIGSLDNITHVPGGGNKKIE
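In this qHTS, human K18 P301L tau is incubated with compound and heparin for 6 hr at 37 C, and Thioflavin T fluorescence then reports fibril load.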
Tau FP inhib – blocks human tau fibril formation measured by polarization; K18 P301L tau heparin fibrillization, Alexa594 FP, 6 h; Potency, µM (highest dose often 57.7 µM), inactives show at the top dose activity, negative = inhibition, hits mostly inhibitors; 280,000 compounds, 0.39% hits; further: nearly all actives have a fitted effect of over 55% in size
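Heparin (20 uM) drove fibril formation of recombinant tau K18 P301L, 15 uM unlabeled with 0.24 uM Alexa 594 label, for 6 hr at 37 C in 100 mM sodium acetate pH 7. Fluorescence polarization (555/632 nm) read 1 hr after 30 uM ThT.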
* = called active by the depositor; ? = inconclusive; . = no result shown; [ ] = dose if it differs, or a comment. The call rests on the fitted dose curve; in most records, active means well fitted curve in the direction sought with a large enough effect; inconclusive means small, poorly fitted or top-dose-only effect, or another doubt; inactive means no such curve, though single readings can be large; an effect the other way counts as inactive or inconclusive. On the % scale 0 is the no-effect control and ±100 the full control effect; potency means the concentration at half of the fitted maximal effect.

SMILES | RORgamma inh | VP16 counter | Tau fluor counter | Tau ThT inhib | Tau FP inhib
CCOc1ccc(N2C(=O)/C(=C\c3ccc(O)c(OC)c3)S(=O)(=O)C2c2cccc([N+](=O)[O-])c2)cc1 (configuration not stated) | 37% | -11% | 32µM*[quencher] | ? | 8%
Cc1ccc(OCC(=O)N/N=C/c2cn(Cc3ccccc3)c3ccccc23)cc1 | 5µM* | 7.1µM* | ? | ? | 9%
O=C(O)c1ccccc1Nc1cccc(OCc2ccc3ccccc3n2)c1 | 25% | -9% | 8.9µM*[quencher] | 14µM* | -2%
Cn1cc(SCC(N)=O)c2ccccc21 | 10% | 14% | -4% | 1% | 3%
CCOc1ccccc1Nc1nc(-c2cccc(Cl)c2)c2c(n1)-c1ccccc1OC2 | . | . | ? | ? | 11%
O=C1c2ccccc2C(=O)C1c1ccc(Cl)cc1 | 0% | 12% | . | . | .
CCNc1nc(NC(C)C)nc(NC(C)(C)C)n1 | 3% | -11% | 3% | 4% | 4%
S=C(NCc1ccccc1)Nc1cccc2cnccc12 | -7% | ? | . | . | .
CC(C)(C)c1nnc(N/N=C/c2ccccc2)n(N)c1=O | 4µM* | 5.6µM* | 0% | -11% | 1%
O=C(Nc1ccccc1-c1ccccc1)c1ccccc1Br | 10% | 3% | . | . | .
COc1cccc(-c2cc(NCc3cnc(C)cn3)ncn2)c1 | ? | -4% | . | . | .
O=C(NC(=S)NCc1ccco1)c1ccc(Br)cc1 | 14µM* | 16µM* | . | . | .
Nc1ccc(-c2nc3ccc(N)cc3[nH]2)cc1 | ? | -27% | ? | ? | -1%
O=[N+]([O-])c1cc([N+](=O)[O-])c2nonc2c1Nc1ccc(O)cc1 | 11µM* | 13µM* | . | . | .
Cc1ccc(N=Nc2c(N)[nH]n3c(=O)cc(C)nc23)cc1 | 10µM* | -24% | -20% | 4µM* | ?
C(=N\Nc1nc2ccccc2s1)/c1ccc2c(c1)OCO2 | 7.9µM* | 7.1µM* | ? | ? | 14%
Cc1cc(C)c2c(n1)nn1c(C)c(CCC(=O)Nc3cccc(C)c3C)c(C)nc21 | . | . | -8% | ? | -2%
COc1ccc(-n2c3c(cc(-c4nc(-c5ccc(Cl)cc5)cs4)c2=O)C(=O)CC(C)(C)C3)cc1Cl | . | . | -21% | -11% | -18%
CCOC(=O)C1=C(C)C(c2ccccc2OC)NC(=O)N1 (configuration not stated) | 2% | -5% | -9% | -5% | -4%
CCOC(=O)Cc1csc(NC(=S)NC(=O)c2ccccc2C)n1 | 11µM* | -28% | -9% | -12% | -2%
CCCn1c(C(C)Nc2nc(-c3ccc(OC)cc3)cs2)nc2ccccc21 (configuration not stated) | 7.9µM* | ? | . | . | .
Cc1c(C(=O)N2CCN(Cc3ccccc3)CC2)oc2c1C(=O)CCC2 | 13% | -7% | . | . | .
O=C(Nc1ccc(F)c(Cl)c1)C1CC(=O)n2c(nc3ccccc32)N1 (configuration not stated) | 3.5µM* | ? | -2% | 6% | -11%
COc1ccc(C(CC(=O)N2CCN(c3ccccc3)CC2)c2c(OC)cc(OC)c3ccc(=O)oc23)cc1 (configuration not stated) | 5% | -21% | -24% | -13% | 12%
COc1ccc(C(=O)Nc2cc3c(cc2N2CCCCC2)n(C)c(=O)n3C)cc1OC | 3.5µM* | 8% | . | . | .
SMILES | RORgamma inh | VP16 counter | Tau fluor counter | Tau ThT inhib | Tau FP inhib
CCCCOc1ccc(/C=C/C2=CC(C)(C)NC(=S)N2)cc1OCC | 0.79µM* | 1.8µM* | -4% | -10% | -4%
O=C(CCS(=O)(=O)c1nc(-c2ccc3c(c2)OCO3)cc(C(F)(F)F)n1)Nc1ccc(Br)cc1 | . | . | -14% | -5% | 1%
Cc1cccc(-n2c(SCC(=O)Nc3ccccc3Cl)nc3n[nH]c(C)c3c2=N)c1 | . | . | ? | -6% | -10%
Cn1c(COc2ccccc2Br)nc2ccccc21 | 13µM* | ? | . | . | .
COc1ccc(C2CC(c3ccccc3)=NN2C(=O)c2cccs2)cc1 (configuration not stated) | 3% | -26% | 7.9µM*[quencher] | -14% | ?
CCOc1ccc(C2CC(=O)N(c3cccc(F)c3)C3=C2C(=O)OC3)cc1 (configuration not stated) | . | . | -16% | -8% | -9%
CC(=O)c1ccc(NC(=O)C(C)n2nc(-c3ccccc3)ccc2=O)cc1 (configuration not stated) | . | . | -19% | -2% | -8%
Cc1ccc(-n2c(C)cc(C(=O)CSc3nncs3)c2C)cc1 | -4% | -8% | -13% | ? | 3%
CCn1ccnc1CNC(=O)CC1C(=O)NCCN1Cc1ccccc1F (configuration not stated) | -25% | 7% | 10% | -4% | 7%
COc1ccnc(CS(=O)c2nc3ccc(OC(F)F)cc3[nH]2)c1OC (configuration not stated) | 0% | -15% | -30% | 25µM* | ?
COc1ccc(CCN(Cc2ccccn2)C(=S)Nc2cccc(SC)c2)cc1OC | 10µM* | -2%[10 µM] | ? | -14% | 6%
O=C(NCCc1ccc(Cl)cc1)Nc1ccc(Cl)cc1 | -1% | 4% | -8% | -2% | -2%
N#C/C(=N\Nc1ccc(Cl)cc1)C(N)=S | 4.5µM* | 6.3µM* | -23% | . | 11%
CCCCCCC1=Cc2cc(OC)c(OC)cc2C(CC(=O)/C=C/OC)O1 (configuration not stated) | 4%[10 µM] | 4%[10 µM] | -12%[11.6 µM] | -26%[11.5 µM] | 1%[11.6 µM]
COc1ccc(Cc2nnc(SCC(=O)Nc3nc(C)cs3)o2)cc1 | 35µM* | -4% | -9% | -13% | -8%
CNC(=S)/N=C(/Nc1ccccc1)c1ccccc1 | ? | ? | -3% | -2% | -7%
COC(=O)c1ccccc1NC(=O)c1cccc(COc2ccccc2Cl)c1 | 45% | 0% | -20% | -13% | -15%
COc1cc(/C=C/C(=O)OCC(=O)Nc2cc(S(=O)(=O)N3CCCCC3)ccc2C)ccc1O | ? | 5% | ? | -5% | 10%
Cn1c(=O)c2[nH]c(N=NNc3ccccc3F)nc2n(C)c1=O | 31% | 17% | ? | 14µM* | ?
Cc1nn(-c2ccccc2)c2sc(C(=O)NNC(=O)COc3ccccc3)cc12 | 7.1µM* | 10µM* | -17% | -12% | -18%
Cc1ccc(-n2cc3c(c2-c2ccccc2Br)c(=O)n(C)c(=O)n3C)cc1N | . | . | -21% | ? | 3%
O=C(NNC(=S)NC(=O)c1ccco1)c1ccc(NC(=O)c2ccccc2)cc1 | ? | 4% | -19% | ? | -1%
Fc1ccc2c(c1)C(c1ccncc1)=NNC(c1ccc(Cl)cc1)=N2 | ? | ? | -27% | ? | 2%
CCOC(=O)c1c(-c2ccc(Br)cc2)csc1NC(=O)c1ccc(C(C)(C)C)cc1 | . | . | -1% | -6% | 6%
CCOc1ccc(NC(=O)c2c(NC(=O)c3ccccc3Br)sc3c2CCC(C)C3)cc1 (configuration not stated) | . | . | -23% | 14µM* | ?
